# Bioassay records deposited in PubChem by National Center for Advancing Translational Sciences (NCATS).
# HTT aggregate = qHTS Multiplex Assay to Identify Dual Action Probes in a Cell Model of Huntington: Aggregate Formation (GFP); PC12 HttQ103-GFP aggregates, Acumen cytometry, 40 h; Potency, µM (series often up to 46.1 µM), inactives show at the top dose activity change, negative = inhibition, usual class: inhibitors; actives 1.1% (n = 220,000); further: potency means the concentration at half of the fitted maximal effect; on the % scale 0 is the no-effect control and ±100 the full control effect; nearly all actives have a fitted effect of over 60% in size
#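 Steps: seed 1500 PC12 HTTQ103-GFP cells/well; add tebufenozide, 100 nM final; add compound titration; add ATPLite reagent; quantify GFP aggregates by laser scanning cytometry.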
# HTT cytoprotect = qHTS Multiplex Assay to Identify Dual Action Probes in a Cell Model of Huntington: Cytoprotection (ATP); AID 1471, 2008; Potency, µM (doses to about 56.4 µM), for the others: cytoprotection (ATP increase), actives largely listed as activators; PC12 HTT-Q103 induced, cytoprotection, ATP luminescence, 40 h; actives 0.14% (n = 230,000); further: potency means the concentration at half of the fitted maximal effect; % of control where 0% means no effect; nearly all actives have a fitted effect of over 45% in size
#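 ATP quantification (ATPlite) reports survival of PC12 cells in which tebufenozide, 100 nM final, switches on Htt exon 1 with 103 glutamines linked to GFP; compounds are titrated.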
# HPGD inh = qHTS Assay for Inhibitors of HPGD (15-Hydroxyprostaglandin Dehydrogenase). purified HPGD, NADH fluorescence kinetic, PGE2 substrate. Potency, µM, for the others: at the highest dose activity change, negative = inhibition, most hits filed as inhibitors. actives 4.3% (n = 150,000). AID 894, 2007; active means well fitted inhibition curve with a large enough effect, not every such curve was filed as active; inconclusive means small, poorly fitted or top-dose-only effect, or another doubt; inactive means no such curve, though single readings can be large or run the other way; further: potency means the concentration at half of the fitted maximal effect; on the % scale 0 is the no-effect control and ±100 the full control effect
# Target sequence (P15428 whole entry, looked up): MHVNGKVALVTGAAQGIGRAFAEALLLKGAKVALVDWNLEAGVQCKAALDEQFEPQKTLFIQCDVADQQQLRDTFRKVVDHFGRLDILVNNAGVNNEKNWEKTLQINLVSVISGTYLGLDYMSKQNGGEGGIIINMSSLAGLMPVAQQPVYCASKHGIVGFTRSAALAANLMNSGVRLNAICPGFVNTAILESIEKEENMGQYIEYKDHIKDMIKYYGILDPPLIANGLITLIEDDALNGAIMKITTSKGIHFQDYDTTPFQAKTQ
#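 20 nM HPGD preincubated 15 min at room temperature with compound in 50 mM Tris-HCl pH 8, 0.01% Tween 20. Started with 1 mM NAD+ and 30 uM prostaglandin E2; NADH fluorescence (360/450 nm) read 5 times over 30-s intervals, last minus first.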
# ALDH1A1 block = qHTS Assay for Inhibitors of Aldehyde Dehydrogenase 1 (ALDH1A1). AID 1030, 2008. actives 7.3% (n = 220,000). Potency, µM (titrated, usually from 75.3 µM), inactives show at the top dose activity, negative = inhibition, most hits filed as inhibitors. Purified ALDH1A1, NADH fluorescence, propionaldehyde substrate; active means well fitted inhibition curve with a large enough effect, not every such curve was filed as active; inconclusive means small, poorly fitted or top-dose-only effect, or another doubt; inactive means no such curve, though single readings can be large or run the other way;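 further: potency means the concentration at half of the fitted maximal effect; plate controls were no enzyme wells and a reference inhibitor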
# Target sequence (P00352 whole entry, looked up): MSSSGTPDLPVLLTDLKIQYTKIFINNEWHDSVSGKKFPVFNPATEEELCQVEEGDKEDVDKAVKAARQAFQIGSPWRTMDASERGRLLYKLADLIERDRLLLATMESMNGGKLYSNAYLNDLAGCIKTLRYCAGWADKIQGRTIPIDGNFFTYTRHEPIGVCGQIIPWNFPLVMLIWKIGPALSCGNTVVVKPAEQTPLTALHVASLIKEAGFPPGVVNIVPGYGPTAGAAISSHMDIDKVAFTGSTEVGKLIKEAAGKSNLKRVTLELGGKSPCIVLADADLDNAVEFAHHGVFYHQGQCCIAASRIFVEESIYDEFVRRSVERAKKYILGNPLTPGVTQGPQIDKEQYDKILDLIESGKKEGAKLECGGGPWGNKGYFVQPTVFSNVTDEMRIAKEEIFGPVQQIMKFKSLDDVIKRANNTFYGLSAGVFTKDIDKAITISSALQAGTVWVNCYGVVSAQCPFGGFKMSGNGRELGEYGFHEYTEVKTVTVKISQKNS
# IMPase cell inh = qHTS Assay for Identifying the Cell-Membrane Permeable IMPase Inhibitors; Inositol monophosphatase 1 (Rattus norvegicus), P97697; CHO-M1 cells, IP1 accumulation, HTRF TR-FRET ratio; inhibition (IP1 accumulation), % at 46.1 µM; 120,000 tested, under 10 active; AID 901, 2007; active means well fitted curve in the direction sought with a large enough effect in the signal ratio, not every such curve was filed as active; inconclusive means small, poorly fitted or top-dose-only effect, or a change in a side signal; inactive means no such curve, though single readings can be large or run the other way; the % refers to the signal ratio;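 further: cells stimulated with carbachol in lithium chloride buffer; plate controls were DMSO basal wells for no effect and reference inhibitor wells for full effect; higher means more IMPase inhibition seen as more IP1 and lower FRET ratio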
#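 Measured: the HTRF emission ratio (665/620 nm) plus the 620 nm donor channel, each fitted to the Hill equation to give AC50. Cells were CHO-M1 given compounds up to 46 uM and a 30 min carbachol stimulation at 37C.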
# IMPase Li inh = qHTS Assay for Identifying the Cell-Membrane Permeable IMPase Inhibitors: Potentiation with Lithium; Potency, µM (doses to about 59.4 µM), inactives show at the highest dose activity, negative = IMPase inhibition, most hits filed as inhibitors; actives 0.35% (n = 210,000); CHO-M1 cells, IP1 TR-FRET (IP-One), carbachol + lithium; AID 1457, 2008;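 further: IP1 builds up when IMPase is blocked and the TR-FRET signal falls; potency means the concentration at half of the fitted maximal effect; plate controls were basal vehicle for no effect and high inhibitor control for full effect; nearly all actives have a fitted effect of over 50% in size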
#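 CHO-M1, 2000 cells/well, 16–30 h culture; cpd + low Li+, 30 min 37C; lysis with d2-IP1/Eu-anti-IP1 Ab, 10 min RT; TR-FRET 665/620 ratio and 620 channel; AC50 via Hill.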
# Starred values were filed as active, the others as inactive; ? = inconclusive; . = no result given; [ ] = another dose, or the depositor's remark. Shown are actives, neighbours in structure and some others; about 9.4% of the full set was active somewhere. Unless noted, the call rests on the fitted dose curve; in most records, active means well fitted curve in the direction sought with a large enough effect; inconclusive means small, poorly fitted or top-dose-only effect, or another doubt; inactive means no such curve, though single readings can be large; an effect the other way counts as inactive or inconclusive.
SMILES,HTT aggregate,HTT cytoprotect,HPGD inh,ALDH1A1 block,IMPase cell inh,IMPase Li inh
N#Cc1c(NC(=O)c2ccncc2)sc2c1CCC2,14.1%,-12.5%[10 µM],-21.9%,10µM*,-2.0,23.5%
Cc1ccccc1Nc1nc(-c2sc(NC(=O)c3ccc([N+](=O)[O-])cc3)nc2C)cs1,-16.9%,-29.5%,-23.0%,?,-2.4,21.1%[38.3 µM]
CCOC(=O)CSC1=C(C#N)C(c2ccccc2F)C(C(C)=O)=C(C)N1 (stereo not drawn),11.2%,7.7%,-12.3%,?,-1.2,9.2%[38.3 µM]
CCn1cc(C(=O)NCCOC)c(=O)c2ccc(C)nc21,-2.3%,-22.2%,-26.7%,11.2µM*,-10.9,5.7%[38.3 µM]
O=C(NCCc1c[nH]c2ccccc12)C1CCN(c2nnc(N3CCCC3=O)s2)CC1,1.5%,-6.0%,-6.4%,0.316µM*,6.1,2.5%[38.3 µM]
Cc1onc(-c2ccccc2)c1C(=O)O/N=C(\N)c1ccc([N+](=O)[O-])o1,17.9%[9.22 µM],0.4%[10 µM],.,?,.,.
CCNC(=O)c1sc(=S)n(-c2ccc(C)cc2)c1N,-13.7%,-5.4%,35.5µM*,12.6µM*,3.7,-7.4%[38.3 µM]
COc1ccc(O)c(/C=N/NC(=O)CSc2nnc(C)n2-c2ccccc2)c1,7.94µM*,-42.6%,-14.4%,7.4%,2.9,1.1%[38.3 µM]
O=C(O)c1ccc(S(=O)(=O)c2ccc3c(c2)C(=O)N(Cc2ccco2)C3=O)cc1,6.7%,-4.4%[0.074 µM],-19.1%,?,12.2,-5.5%[38.3 µM]
O=C(NCCN1CCN(c2ccccc2)CC1)c1cccn2c(=O)c3ccccc3nc12,1.7%,-2.2%[10 µM],.,5.6%,-4.1,.
CCc1cc2c(=O)n(Cc3ccco3)c(SCC(=O)NC3CCS(=O)(=O)C3)nc2s1 (stereo not drawn),-1.8%,-17.2%[10 µM],.,10µM*,.,2.3%
CCOC(=O)c1c(C)oc2c(CC(=O)c3ccccc3)c(Cl)c(O)c(O)c12,24.5%,.,7.08µM*,-1.4%,.,10.8%
CC(C)(C)OC(=O)C1=NOC2(C=CC(=O)C=C2)C1,.,-139.2%,-7.8%,12.4%,.,24.6%
CC(N)(COP(=O)(O)O)C(=O)O (stereo not drawn),.,-12.8%,.,6.2%,.,-2.8%
COc1ccc(N2CC(O)=C(c3nc(C)cs3)C2=N)cc1,6.0%,-18.3%[10 µM],-11.7%,20µM*,11.2,-3.1%[38.3 µM]
COc1ccc(CNC(=O)CSc2cc(=O)n(C)c3ccccc23)cc1,-3.2%,-26.8%,.,-9.0%,.,-14.0%
CCOC(=O)c1ccc(-n2c(CN(CC)CC)nc3ccc([N+](=O)[O-])cc3c2=O)cc1,1.8%,?,.,28.2µM*,.,3.0%
O=C(CSc1cn(CC(=O)N2CCCCC2)c2ccccc12)NCC1CCCO1 (stereo not drawn),-2.5%,-13.0%,.,?,.,7.1%
CCCCOc1ccccc1NC(=O)c1scc2c1OCCO2,12.6µM*,-49.0%,.,-3.7%,.,13.6%
COC(=O)C1=C(C)NC(C)=C(C(=O)OCCSc2ccccc2)C1C (stereo not drawn),.,-99.0%,.,?,.,18.4%
COc1cccc(C2CC(c3c(-c4ccccc4)c4cc(Cl)ccc4[nH]c3=O)=NN2S(C)(=O)=O)c1OC (stereo not drawn),?,-31.4%,-21.7%,5.01µM*,-1.1,34.8%[38.3 µM]
Nc1ncnc2c1ncn2[C@H]1O[C@@H](CO)[C@@H](O)[C@H]1N,.,-13.0%[10 µM],-11.3%,5.2%[13.5 µM],.,-1.4%
CCCN(CCC)CC(O)CN(c1ccccc1)S(=O)(=O)c1ccc(C)cc1 (stereo not drawn),-9.8%[9.22 µM],9.4%,-4.6%,15.4%,6.3,6.3%[38.3 µM]
CCc1nnc2c(Nc3cc(OC)c(Cl)cc3OC)nc3ccccc3n12,.,.,.,.,-5.2,.
Cc1nc2ccccc2n1C(=O)c1ccccc1[N+](=O)[O-],0.141µM*,.,-20.2%,-0.1%,-4.7,-8.0%
SMILES,HTT aggregate,HTT cytoprotect,HPGD inh,ALDH1A1 block,IMPase cell inh,IMPase Li inh
CCc1c(O)c2c(c(O)c1C(C)=O)C(=O)c1c(cc(O)c(C(=O)O)c1C(=O)O)C2=O,.,-19.5%[10 µM],-11.6%,6.8%[13.5 µM],.,-8.7%
CCCNC(=O)C/C(C)=N/NC(=O)COc1ccc(C)cc1Br,5.4%,0.0%[10 µM],?,2.4%,11.2,-8.5%
COc1cc(NC(=O)Cn2c(C)cc3ccccc3c2=O)cc(OC)c1OC,17.5%,6.6%,-25.4%,?,?,25.1µM*
C=CCc1ccc(OCC(O)COCC)c(OC)c1 (stereo not drawn),-7.9%,15.0%,0.1%,28.2µM*,-7.9,19.9%[38.3 µM]
CN(C)c1ncc([N+](=O)[O-])cc1C(F)(F)F,-0.6%[9.22 µM],-10.7%[10 µM],.,14.1µM*,.,.
CCOC(=O)c1c(C)oc2c1c(C(c1ccncc1)N1CCOCC1)c(O)c1ccccc12 (stereo not drawn),19.4%,5.5%[10 µM],-26.6%,12.6µM*,3.5,50.8%[38.3 µM]
O=C(/C=C/Nc1ccc(F)cc1F)c1cccs1,-6.5%,-77.5%[10 µM],?,2.38µM*,-10.2,-3.7%
CCn1c(SCC(=O)c2ccccc2)nc2ccccc2c1=O,17.1%[9.22 µM],-28.9%,.,15.8µM*,.,19.9%
Cc1ccc(O)c(-c2cc(C(=O)Nc3ccc(S(=O)(=O)Nc4nc(C)cc(C)n4)cc3)[nH]n2)c1,18.3%,.,0.891µM*,2.8%,.,-2.6%
CCC(=O)NC1CCc2cccc(OC)c2C1 (stereo not drawn),.,-29.5%,.,4.6%,.,-6.1%
COc1cc(/C=C2\NC(=S)N(C)C2=O)ccc1O,23.9%,-5.5%,.,?,.,18.2%
CC(=O)c1cccc(NC(=O)CCS(=O)(=O)c2cccc3nsnc23)c1,15.2%[9.22 µM],-22.9%,28.2µM*,22.4µM*,-5.4,21.9%[38.3 µM]
CC(C)(C)NC(=O)NC(=O)CN1CCN(c2ccccc2)CC1,-8.2%,19.5%,.,-4.1%,.,-6.0%
CCOC(=O)C1=C(O)c2ccccc2C(=O)/C1=C\c1ccc(CC)cc1,13.5%,-25.8%[10 µM],0.891µM*,18.9µM*,9.2,17.0%
Clc1ccc(OCc2nnc(SCc3nnc(-c4ccccc4)o3)o2)c(Cl)c1,16.2%,3.7%,7.94µM*,?,-2.7,28.3%[38.3 µM]
COc1ccc(-c2ccc(C(=S)N3CCN(C(C)=O)CC3)o2)cc1,-1.9%,-30.5%,11.2µM*,11.2µM*,-2.2,-23.7%[38.3 µM]
